# In the OligoGym collection:
# Molecular target: ENTHD1
# Test: pooled miR-30 sensor sort-seq; sequence = guide strand
# Settings: shRNA
# Note: reference of the scale not given here.
row,Sequence,sensor-assay potency score (higher = more potent)
1,TTTTATTATGTAACCTTCCAAA,-1.23
2,TTAAGTTCTTGGATCACTGTGC,0.62
3,TTGTGAACTATTCAGACTCATG,-1.36
4,TACTTGACCAACATGCTGGTAA,0.494
5,TAGTTTGAAAGATACTTGCTAA,-0.328
6,TTATCATCCATCTGAATGCTGG,-0.718
7,TAGAAAACAATATAGAGTGGGA,0.012
8,TATTTGTAAAGATACCATCTGA,-0.616
9,TTTAACTCCTAACACTAGCATC,-1.32

# Molecular target: ENTPD8
# Test: as above
# Settings: shRNA
row,Sequence,sensor-assay potency score (higher = more potent)
1,TCAACTGTGAGGTTCTGGGGGA,0.228
2,TAGCTGTGAGTGTAGACGCTGT,0.245
3,TCAAACACGATCCCAAACTTGA,-0.982
4,TTCAACTGTGAGGTTCTGGGGG,0.121
5,TAGACGCTGTAGTCGGAGCCGT,-0.675
6,TTGACCAGCGTCCCCAAGCCGT,-1.42
7,TAGTCGGAGCCGTAGAGGCGAA,-1.54
8,TAGTTGACAGTGATCCAACCAA,0.0426
9,TAGCCGCTGAGGTAGCACGGGT,-0.869
10,TTGCCTGTCCCTTCAACTGTGA,-0.84
11,TCAGCATCTGGTCCCGTCCAAA,-1.74

# Molecular target: EPAS1
# Test: as above
# Settings: shRNA
row,Sequence,sensor-assay potency score (higher = more potent)
1,TTCATGTCCATGCTGTGGCGGC,-0.685
2,TCACACATGATGATGAGGCAGG,-0.0655
3,TACAAGTTGTCCATCTGCTGGT,0.354
4,TTAGCTGGAAGTCTTCCCCGTC,-0.236
5,TTGAACAGGGATTCAGTCTGGT,0.262
6,TTGAGGTTGACAGTACGGCCTC,-0.329
7,TTTAAGAACATTTCAGAACAGG,-0.533
8,TTGGGTGAACTTATCATTGGGT,0.697
9,TTAGAAGTCATTGAAGGTGGGG,0.712
10,TTTGGCAACAACAATAACGAGG,-0.434
11,TAGAAGTCATTGAAGGTGGGGA,0.421
12,TTGTTGTAGACTTTCACCTGGC,0.403
13,TTTCAGGTACAAGTTGTCCATC,-1.4
14,TCTGTGGACATGTCTTTGCTTT,-0.503
15,TTGTGTGTTCGCAGGAAGCTGA,-0.595
16,TTTTCTGACAGAAAGATCATGT,0.329
17,TAGTTGACACACATGATGCACT,-0.913
18,TTCAGCTTCAGCTTGTTGGAGA,-0.377
19,TAGTATGGACAGTTGTGTGTGA,-0.0372
20,TAGAACACCTCCGTCTCCTTGC,0.306
